The record followed here is ChEMBL document CHEMBL3988442, “University of Dundee, Small-Polar-MMV Screening Library” (2021).

SMILES strings stand for the structures. About 420 (0.61%) of roughly 69,000 compounds showed an effect of 50% or more. The sample as a whole holds a higher share of strong results than the screen did.

For the test, the target named is T1, Histidine--tRNA ligase (Leishmania infantum) (UniProt A4I591).
T1 sequence (whole entry): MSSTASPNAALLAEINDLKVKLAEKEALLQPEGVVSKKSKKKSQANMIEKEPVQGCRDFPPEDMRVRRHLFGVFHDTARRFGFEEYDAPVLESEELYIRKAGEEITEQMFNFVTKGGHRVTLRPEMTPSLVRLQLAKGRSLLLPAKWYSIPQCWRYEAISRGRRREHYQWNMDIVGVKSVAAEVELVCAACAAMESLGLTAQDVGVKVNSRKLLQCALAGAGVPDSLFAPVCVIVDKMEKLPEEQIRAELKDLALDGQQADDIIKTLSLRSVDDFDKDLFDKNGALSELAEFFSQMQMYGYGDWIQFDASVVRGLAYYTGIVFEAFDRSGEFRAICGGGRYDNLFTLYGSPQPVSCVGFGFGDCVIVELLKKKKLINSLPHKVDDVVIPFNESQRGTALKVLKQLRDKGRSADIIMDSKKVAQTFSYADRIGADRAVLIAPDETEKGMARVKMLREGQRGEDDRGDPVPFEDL
Nature of the test: Leishmania infantum Histidine tRNA synthetase (LdHisRS). Format: functional. More on the design: scale not given: in the data most compounds retested in dose-response had high values. As to conditions: 30 µM.
`NC[C@H]1CC[C@H](C(NC(=O)c2cccc(F)c2)c2ccccn2)CC1` (stereo partly drawn): the Percent Effect came out at 60%.
`CN(C)CC(=O)N1CCc2sc(C(=O)N3CCOCC3)cc21`: the Percent Effect was determined as 15.8%.
`CN(C)C(=O)CN1CC[C@H]2CN(C3CCOCC3)C[C@@H]2C1=O`: the Percent Effect turned out to be 11.7%.
For the compound `O=C(c1ccco1)N1CC[C@@H]2O[C@@H](COCCN3CCCC3)CC[C@@H]21`, the Percent Effect was determined as 4.59%.
As to `CCS(=O)(=O)N1Cc2c(Cn3ccnc3)nn(C)c2C1`, the Percent Effect amounted to 11.1%.
For `COC[C@@]12CC[C@@H](N3CCOCC3)C[C@H]1CCN(c1ncccc1Cl)C2` the value was 22.9%; for `CC(=O)N1CCO[C@@H]2CN(Cc3ccccc3Cl)C[C@@H]2C1`, 11.7%; for `Cc1ccnc(C(=O)N2C[C@@H]3CN(S(C)(=O)=O)CCO[C@@H]3C2)c1`, 8.77%.
On to `COc1ncc(C)cc1NC(=O)COCC(F)(F)F`, for which the Percent Effect is 77.8%.
As for `Cc1[nH]nc(CCC(=O)N2C[C@H]3CC[C@@H]2CN(C(=O)N(C)C)C3)c1C`, the Percent Effect was determined as 13.9%.
`COc1ccc(CN2CCO[C@H]3CN(C(=O)C4CC4)CC[C@H]3C2=O)cc1`: the Percent Effect was found to be 11.1%.
For `O=S(=O)(c1cccs1)N1CC[C@H]2[C@H]1CCN2CC1CC1` the value was 3.88%.
Consider `CN(C)C(=O)c1cccc(NC(=O)Cc2cc(F)ccc2F)n1`, for which the Percent Effect turned out to be 19.7%.
Consider `O=C(Cc1csc(-c2ccco2)n1)N1CCN(c2cnccn2)CC1`, for which the Percent Effect came to 56.8%.
For `CCn1nc2c(cc1=O)CN(Cc1nc(CCOC)no1)CC2`, the Percent Effect turned out to be 23.4%.
With `O=C(c1cc(-c2ccco2)nc2c(Cl)cccc12)N1C[C@H]2CNC[C@H]2C1`, the Percent Effect was determined as 53.3%.
For `CNc1cc2c(nn1)CCN(C(=O)c1coc(Br)c1)C2` the value was 52.2%; for `CC(C)=CCN1CCN(Cc2ncc[nH]2)[C@H]2CS(=O)(=O)C[C@H]21`, 0%; for `COCCNC(=O)[C@H]1C[C@@H]2CCN(c3nncs3)C[C@H]2O1`, 5.77%.
As for `COCCCN1CCc2cncnc2C1`, the Percent Effect worked out at 50.6%.
In the case of `CN(Cc1ccsc1)C(=O)Nc1ccc(S(C)(=O)=O)cc1`, the Percent Effect is 11.9%.
For `CN(C)C(=O)N1C[C@@H]2COC[C@]2(CNS(C)(=O)=O)C1` the value was 4.51%; for `Cc1ncsc1CN1C[C@@H]2COC[C@]2(CNC(=O)c2ccccc2)C1`, 20.5%.
As for `c1cnnc(N2CCCC(NCc3nc(-c4ccco4)no3)C2)c1` (stereo not drawn), the Percent Effect turned out to be 0.926%.
On to `O=C1[C@H]2CN(S(=O)(=O)C3CC3)C[C@H]2CN1Cc1cccnc1`, for which the Percent Effect is 2.74%.
For `c1cncc(-c2ccc3c(c2)CCC32CCN(Cc3nccs3)CC2)c1`, the Percent Effect is 48%.
For `COCCN1CCCc2sc(C(=O)NCC3CCCO3)nc21` (stereo not drawn) the value was 52.8%; for `CC(C)Oc1ccccc1C1CC(=O)Nc2c1cnn2C` (stereo not drawn), -14.3%.
Take `Cc1ccc(CN2CC[C@H]3[C@@H]2CCC(=O)N3CCN2CCCC2)s1`: the Percent Effect is 5.11%.
Consider `CCn1ncc(-c2cc(C(F)(F)F)nc(N3CCC(N)CC3)n2)c1C`, for which the Percent Effect was found to be 15.1%.
For `O=C(Nc1cnn(Cc2ccc(F)cc2Cl)c1)C1CC1` the value was 15.9%.
With `Cn1nc2c(cc1=O)CN(Cc1nc(-c3cccnc3)no1)CC2`, the Percent Effect is 10.3%.
Take `COc1ccc(N)c(N2CCN(C(C)=O)CC2)n1`: the Percent Effect worked out at 61.6%.
As for `Cc1nc(CO[C@H]2CN(C(=O)c3cccn3C)[C@@H]3COC[C@H]23)cs1`, the Percent Effect amounted to -6%.
As for `CC(C)(C)n1ncc2c1NC(=O)CC2c1ccc(C(=O)O)cc1` (stereo not drawn), the Percent Effect was 26%.
As for `Cc1ccc(C)c(OC(C)C(=O)Nc2cccnc2)c1` (stereo not drawn), the Percent Effect was found to be 0%.
Consider `Cn1cc(C(=O)N2CC[C@@H]3[C@@H]2CCN3c2ccccn2)cn1`, for which the Percent Effect was found to be 16%.
For the compound `Cc1ccccc1-c1ncc(CNCc2csc(C(C)C)n2)s1`, the Percent Effect turned out to be 20%.
As to `O=C(c1ccccn1)N1CC[C@H]2[C@H]1CCN2S(=O)(=O)C1CC1`, the Percent Effect was 14%.
As to `NC(=O)Cn1cc(NC(=O)N2CCC(c3ccccc3)CC2)cn1`, the Percent Effect is 16.5%.
Regarding `CCS(=O)(=O)N1CC[C@@H]2[C@H](CC1)N(CC(C)C)CCS2(=O)=O`, the Percent Effect amounted to 10.5%.
As for `COc1nccnc1-c1cc(NC2CCNCC2)nc2[nH]ccc12`, the Percent Effect was 55.3%.
For `O=C(O)CNc1cc(-c2nccnc2N2CCCC2)c2cc[nH]c2n1` the value was 20.2%.
`COc1ccc(C2CC(=O)Nc3nc(N4CCOCC4)sc32)c(OC)c1` (stereo not drawn): the Percent Effect amounted to 115%.
Turning to `CC(C)(C)NC[C@@H]1CCC[C@@H]2CN(Cc3csnn3)C[C@@H]21`, the Percent Effect was 17.1%.
As for `Cc1ccc2[nH]c(CO[C@H]3CN(c4ccc(C#N)cn4)C[C@H]3F)nc2c1`, the Percent Effect was found to be 69.4%.
With `NC(=O)C1=NN2C(=NS(=O)(=O)c3ccccc32)N1`, the Percent Effect turned out to be 14.8%.
In the case of `c1cnn(CCCO[C@@H]2CN(C3CCOCC3)[C@@H]3CCCO[C@@H]32)c1`, the Percent Effect was 15.3%.
Regarding `CC(C)NC(=O)[C@H]1C[C@@H]2[C@@H](C1)OCCN2Cc1ccco1`, the Percent Effect worked out at 5.56%.
Consider `CCCn1cc(Cl)c(C(=O)N2C[C@H]3C[C@H](OC)C[C@H]3C2)n1`, for which the Percent Effect is 8.63%.
For `O=C(CCO)N1CCC2(CCc3ccc(-c4ccoc4)cc32)CC1`, the Percent Effect came to 22.4%.
`CN1CCN(c2ccccc2NC(=O)NCCc2ccc(O)cc2)CC1`: the Percent Effect was 21.5%.
As for `CC(=O)c1c(C)nn(CC(=O)Nc2ccc(Br)cc2)c1C`, the Percent Effect turned out to be 71.3%.
Turning to `O=C(c1cnccn1)N1C[C@@H]2CC[C@H](C1)N(C(=O)Cc1ccsc1)C2`, the Percent Effect is 12.3%.
For `COc1ncc(NS(=O)(=O)c2ccc(F)cc2F)cn1` the value was 12.8%; for `c1cc(-c2ccc3c(c2)CCC32CCN(c3nncs3)CC2)co1`, 75.8%; for `Cc1ccccc1N1CCN(c2nc(N(C)C)nc3c2CCNC3)CC1`, 58.6%.
As to `Cc1cc(CN2CC[C@H]3OCC[C@@]3(C(=O)NCc3ccco3)C2)no1`, the Percent Effect was found to be 11.4%.
